Measured values: PubChem BioAssay AID1159580 (chemical genetic matrix, 2015)
Screen size: about 5,500 compounds; about 2,000 (36%) were called active. Inconclusive results (about 18%) are left out. Rule as the data show it: active = normalized growth mostly below about 0.91 (no sharp cut-off); inconclusive = no clear call, values can overlap the other calls; inactive = mostly above about 0.92. The list shows a part of the results.

Assay: chemical genetic growth profiling, strain panel (AID 1159580);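 also: tested at 20 µM; growth read once vehicle control cultures reached saturation at 30 °C; 1 = growth at the plate median or of vehicle wells; lower values mean less growth of the strain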
Conditions: S. cerevisiae deletion strains, growth OD
[1] = locus YAL013W, strain DEP1, stronger effect = lower value
[2] = locus YBR229C, strain ROT2, stronger effect = lower value
[3] = locus YDL101C, strain DUN1, stronger effect = lower value
[4] = locus YDR150W, strain NUM1, stronger effect = lower value
[5] = locus YEL061C, strain CIN8, stronger effect = lower value
[6] = locus YGR078C, strain PAC10, stronger effect = lower value
[7] = locus YGR229C, strain SMI1, stronger effect = lower value
[8] = locus YHR030C, strain SLT2, stronger effect = lower value
[9] = locus YHR087W, strain rtc3, stronger effect = lower value
[10] = locus YJL187C, strain SWE1, stronger effect = lower value
[11] = locus YJR043C, strain POL32, stronger effect = lower value
[12] = locus YJR075W, strain HOC1, stronger effect = lower value
[13] = locus YLR039C, strain RIC1, stronger effect = lower value
[14] = locus YLR058C, strain SHM2 (second series), stronger effect = lower value
[15] = locus YLR085C, strain ARP6, stronger effect = lower value
[16] = locus YLR262C, strain YPT6, stronger effect = lower value
[17] = locus YML094W, strain GIM5, stronger effect = lower value
[18] = locus YMR219W, strain ESC1, stronger effect = lower value
[19] = locus YMR263W, strain SAP30, stronger effect = lower value
[20] = locus YNL153C, strain GIM3, stronger effect = lower value
[21] = locus YNL298W, strain CLA4 (second series), stronger effect = lower value
[22] = locus YNL322C, strain KRE1, stronger effect = lower value
[23] = locus YNR030W, strain Alg12, stronger effect = lower value
[24] = locus YPL055C, strain LGE1, stronger effect = lower value
[25] = locus YPL241C, strain CIN2, stronger effect = lower value
[26] = locus YPR135W, strain CTF4, stronger effect = lower value
[27] = locus YAL040C, strain CLN3, stronger effect = lower value
[28] = locus YCL061C, strain MRC1 (second series), stronger effect = lower value
[29] = locus YDR363W, strain ESC2, stronger effect = lower value
[30] = locus YER002W, strain NOP16, stronger effect = lower value
[31] = locus YMR307W, strain GAS1, stronger effect = lower value
[32] = locus YNL128W, strain TEP1, stronger effect = lower value
[33] = locus YNL175C, strain NOP13, stronger effect = lower value
[34] = locus YNL197C, strain WHI3, stronger effect = lower value
[35] = locus YNL224C, strain SQS1, stronger effect = lower value
[36] = locus YOR083W, strain WHI5 (second series), stronger effect = lower value
[37] = locus YAR019C, strain CDC15, stronger effect = lower value
[38] = locus YBL105C, strain PKC1, stronger effect = lower value
[39] = locus YBR135W, strain CKS1, stronger effect = lower value
[40] = locus YBR136W, strain MEC1, stronger effect = lower value
[41] = locus YBR160W, strain CDC28, stronger effect = lower value
[42] = locus YDL017W, strain CDC7, stronger effect = lower value
[43] = locus YDL028C, strain MPS1, stronger effect = lower value
[44] = locus YDL108W, strain KIN28, stronger effect = lower value
[45] = locus YDL132W, strain cdc53, stronger effect = lower value
[46] = locus YDL214C, strain PRR2, stronger effect = lower value
[47] = locus YDR052C, strain DBF4, stronger effect = lower value
[48] = locus YDR054C, strain cdc34, stronger effect = lower value
[49] = locus YDR226W, strain ADK1, stronger effect = lower value
[50] = locus YDR477W, strain SNF1, stronger effect = lower value
[51] = locus YER123W, strain YCK3, stronger effect = lower value
[52] = locus YER133W, strain GLC7, stronger effect = lower value
[53] = locus YFL009W, strain cdc4, stronger effect = lower value
[54] = locus YFL029C, strain CAK1, stronger effect = lower value
[55] = locus YFR003C, strain YPI1, stronger effect = lower value
[56] = locus YFR019W, strain FAB1, stronger effect = lower value
[57] = locus YFR028C, strain CDC14, stronger effect = lower value
[58] = locus YGR040W, strain KSS1, stronger effect = lower value
[59] = locus YGR052W, strain FMP48, stronger effect = lower value
[60] = locus YGR092W, strain DBF2, stronger effect = lower value
[61] = locus YHR079C, strain IRE1, stronger effect = lower value
[62] = locus YHR082C, strain KSP1, stronger effect = lower value
[63] = locus YHR205W, strain SCH9, stronger effect = lower value
[64] = locus YIL147C, strain SLN1, stronger effect = lower value
[65] = locus YJL095W, strain BCK1, stronger effect = lower value
[66] = locus YJL128C, strain PBS2, stronger effect = lower value
[67] = locus YJL157C, strain FAR1, stronger effect = lower value
[68] = locus YJR016C, strain ILV3, stronger effect = lower value
[69] = locus YJR066W, strain TOR1 (second series), stronger effect = lower value
[70] = locus YJR066W, strain TOR1, stronger effect = lower value
[71] = locus YKL048C, strain ELM1, stronger effect = lower value
[72] = locus YKL067W, strain YNK1, stronger effect = lower value
[73] = locus YKL101W, strain HSL1, stronger effect = lower value
[74] = locus YKL193C, strain SDS22, stronger effect = lower value
[75] = locus YKL203C, strain TOR2, stronger effect = lower value
[76] = locus YLR113W, strain HOG1, stronger effect = lower value
[77] = locus YLR133W, strain CKI1, stronger effect = lower value
[78] = locus YLR403W, strain SFP1, stronger effect = lower value
[79] = locus YML070W, strain DAK1, stronger effect = lower value
[80] = locus YMR001C, strain CDC5, stronger effect = lower value
[81] = locus YMR205C, strain PFK2 (second series), stronger effect = lower value
[82] = locus YMR277W, strain FCP1, stronger effect = lower value
[83] = locus YNL006W, strain LST8, stronger effect = lower value
[84] = locus YNL020C, strain ARK1, stronger effect = lower value
[85] = locus YNL161W, strain CBK1, stronger effect = lower value
[86] = locus YNL183C, strain NPR1, stronger effect = lower value
[87] = locus YNL207W, strain RIO2, stronger effect = lower value
[88] = locus YNL222W, strain SSU72, stronger effect = lower value
[89] = locus YNL307C, strain MCK1 (second series), stronger effect = lower value
[90] = locus YOL078W, strain AVO1, stronger effect = lower value
[91] = locus YOL136C, strain PFK27, stronger effect = lower value
[92] = locus YOR061W, strain CKA2, stronger effect = lower value
[93] = locus YOR119C, strain RIO1, stronger effect = lower value
[94] = locus YOR231W, strain MKK1, stronger effect = lower value
[95] = locus YOR329C, strain SCD5, stronger effect = lower value
[96] = locus YPL031C, strain PHO85, stronger effect = lower value
[97] = locus YPL153C, strain RAD53, stronger effect = lower value
[98] = locus YPL204W, strain HRR25, stronger effect = lower value
[99] = locus YPL209C, strain IPL1, stronger effect = lower value
[100] = locus YPL256C, strain CLN2, stronger effect = lower value
[101] = locus YPR025C, strain CCL1, stronger effect = lower value
[102] = locus YPR106W, strain ISR1, stronger effect = lower value
[103] = locus YPR111W, strain DBF20, stronger effect = lower value
[104] = strain NNK1, stronger effect = lower value
[105] = strain TSCII, stronger effect = lower value

Measured: normalized growth

COc1ccc(-n2c(=S)[nH]c(=O)c3cccnc32)cc1
inactive: [1] 1 | [2] 1.01 | [3] 1.04 | locus YDL134C, strain PPH21, stronger effect = lower value 0.996 | [4] 0.985 | [5] 1 | [6] 1.04 | [7] 0.993 | [8] 1.06 | [9] 0.954 | [10] 0.99 | [11] 1.04 | [12] 0.993 | [13] 0.999 | [14] 0.991 | [15] 1.03 | [16] 0.988 | [17] 0.983 | [18] 0.999 | [19] 1.02 | [20] 1.02 | [21] 1 | [22] 1.01 | [23] 0.994 | [24] 0.973 | [25] 0.991 | [26] 1.05

CCN(CC)CCOC(=O)c1cc(Cl)c(N)cc1OC
inactive: [27] 0.981 | [28] 1.01 | [4] 1 | [29] 1 | [30] 1.02 | [6] 1.01 | [7] 1.01 | [12] 1.01 | [19] 1 | [31] 1 | [32] 1 | [20] 1 | [33] 1 | [34] 1.01 | [35] 1 | [36] 1.01 | [24] 0.954 | [25] 1

COc1cc(Cl)ccc1N/N=C(/C#N)C(N)=O
active: [37] 0.106 | [38] 0.0965 | [39] 0.109 | [40] 0.104 | [41] 0.104 | [42] 0.0952 | [43] 0.111 | [3] 0.124 | [44] 0.114 | [45] 0.102 | [46] 0.116 | [47] 0.0987 | [48] 0.104 | [49] 0.103 | [50] 0.115 | [51] 0.112 | [52] 0.12 | [53] 0.109 | [54] 0.109 | [55] 0.0947 | [56] 0.112 | [57] 0.106 | [58] 0.112 | [59] 0.153 | [60] 0.11 | [8] 0.194 | [61] 0.214 | [62] 0.221 | [63] 0.0135 | [64] 0.107 | [65] 0.189 | [66] 0.103 | [67] 0.105 | [68] 0.0991 | [69] 0.112 | [70] 0.181 | [71] 0.128 | [72] 0.119 | [73] 0.106 | [74] 0.106 | [75] 0.116 | [76] 0.262 | [77] 0.111 | [78] 0.00868 | [79] 0.114 | [80] 0.108 | [81] 0.104 | [82] 0.106 | [83] 0.0981 | [84] 0.11 | [85] 0.106 | [86] 0.148 | [87] 0.107 | [88] 0.105 | [89] 0.12 | [90] 0.105 | [91] 0.115 | [92] 0.0994 | [93] 0.115 | [94] 0.231 | [95] 0.102 | [96] 0.107 | [97] 0.111 | [98] 0.117 | [99] 0.0959 | [100] 0.231 | [101] 0.107 | [102] 0.0943 | [103] 0.108 | [104] 0.0995 | [105] 0.107

COC(=O)c1ccc(Cl)cc1NS(=O)(=O)c1ccc(OC)c(OC)c1
inactive: [1] 1.01 | [2] 0.976 | [3] 0.987 | [4] 1.04 | [5] 1.01 | [6] 0.986 | [7] 1.02 | [8] 0.969 | [9] 1.02 | [10] 1 | [11] 0.978 | [12] 0.984 | locus YKL190W, strain CNB1, stronger effect = lower value 1.01 | [13] 0.934 | [14] 1.01 | [15] 1.01 | [16] 0.947 | [17] 1.03 | [18] 1 | [19] 0.986 | [20] 0.996 | [21] 0.989 | [22] 1 | [23] 0.998 | [24] 0.966 | [25] 1.01 | [26] 0.999

Nc1cc(=O)[nH]c(N)n1
inactive: [27] 1.01 | [28] 0.991 | [4] 0.978 | [29] 0.953 | [30] 1.01 | [31] 0.981 | [32] 0.984 | [33] 1.01 | [34] 0.987 | [35] 1.01 | [22] 1 | [36] 1.02 | [25] 1.01

CC(C)(C)c1ccc(C(=N)SC(C(=O)C(F)(F)F)c2ccccc2)cc1 (configuration not stated)
inactive: [37] 0.987 | [38] 0.994 | [39] 0.994 | [40] 0.985 | [41] 0.994 | [42] 0.998 | [43] 0.989 | [3] 0.992 | [44] 0.987 | [45] 0.989 | [46] 0.916 | [47] 0.993 | [48] 0.986 | [49] 0.993 | [50] 0.865 | [51] 0.877 | [52] 0.942 | [53] 0.991 | [54] 0.982 | [55] 0.986 | [56] 0.884 | [57] 0.985 | [58] 0.894 | [59] 0.96 | [60] 0.887 | [61] 0.804 | [62] 0.766 | [63] 0.778 | [64] 0.992 | [65] 0.868 | [66] 1.02 | [67] 0.966 | [68] 0.995 | [69] 0.931 | [70] 0.859 | [71] 0.96 | [72] 0.951 | [73] 0.875 | [74] 0.986 | [75] 0.98 | [76] 0.901 | [77] 0.887 | [78] 0.89 | [79] 0.9 | [80] 0.983 | [81] 0.941 | [82] 0.993 | [83] 0.997 | [84] 0.884 | [85] 0.993 | [86] 0.863 | [87] 0.99 | [88] 0.989 | [89] 0.794 | [90] 0.994 | [91] 0.901 | [92] 0.885 | [93] 0.979 | [94] 0.938 | [95] 0.988 | [96] 0.872 | [97] 0.909 | [98] 0.905 | [99] 0.99 | [101] 0.995 | [102] 0.988 | [103] 0.977 | [104] 0.982 | [105] 0.985
active: [8] 0.471 | [100] 0.846
